The record followed here is the supplement of paper PMC6609913.

The experiment deals with V-C8 + BRCA2 (BRCA2-proficient hamster cells). Kind of experiment: normalised cell viability (fraction of plate median); higher = more viable cells (less toxic). The following applies: 5 µM. The essentials:
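Hamster V-C8 cells lacking BRCA2 and V-C8 cells with BRCA2 restored were seeded in 96-well plates. Library drugs (10 mM DMSO stocks) were added 24 h later at 5 μM in 100 μl medium, next to DMSO control wells, for 3 days (screen 1) or 6 days (screen 2). Cell viability was read by resazurin assay, median-plate normalised (modified robust per cent of sample), and triplicate wells were averaged.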

Counter-ions that a name gives are not always drawn. ± gives the standard deviation of the averaged measurements. The full ranking holds about 1,300 compounds; the median of “normalised cell viability” is about 1, and the lowest 2% start at about 0.15. This is one part of a sample in which the lowest values are shown more often than they occur.

On to `C[CH2][Hg][S]c1ccccc1C(=O)[O-].[Na+]` [Thimerosal], for which the normalised cell viability reads like this: (treatment time: 3 days) 0.106 ± 0.0062; (treatment time: 6 days) 0.118 ± 0.007.
With `CC(=O)NC1CCSC1=O` (racemic) [N-Acetyl-DL-homocysteine Thiolactone], the normalised cell viability (treatment time: 3 days) is 1.05 ± 0.096 and the normalised cell viability (treatment time: 6 days) turned out to be 1.06 ± 0.11.
Taken in the same sequence, the figures for `CN1CCC2(C)c3cc(O)ccc3N(C)C12` (single isomer, unassigned; (-)) [(-)-Eseroline fumarate salt] were 0.694 ± 0.028 and 0.769 ± 0.015.
Take `O=C(CCCN1CCC2(CC1)C(=O)NCN2c1ccccc1)c1ccc(F)cc1` [Spiperone]: the normalised cell viability stood at 1.07 ± 0.04 (treatment time: 3 days) and 0.997 ± 0.072 (treatment time: 6 days).
Take `CCCCCC[C@H]1C(=O)O[C@H](C)[C@H](NC(=O)c2cccc(NC=O)c2O)C(=O)O[C@@H](C)[C@@H]1OC(=O)CC(C)C` [Antimycin A]: the normalised cell viability came to 0.148 ± 0.012 (treatment time: 3 days) and 0.124 ± 0.011 (treatment time: 6 days).
As to `C[C@]12CC[C@H](O)C[C@H]1CC[C@@H]1[C@@H]2C[C@@H](O)[C@]2(C)[C@@H](C3=CC(=O)OC3)CC[C@]12O` [Digoxigenin], the normalised cell viability (treatment time: 3 days) is 0.962 ± 0.11 and the normalised cell viability (treatment time: 6 days) is 0.986 ± 0.056.
Taken in the same sequence, the figures for `C=C1CC[C@@]2(O)[C@H]3Cc4ccc(O)c5c4[C@@]2(CCN3CC2CC2)[C@H]1O5` [Nalmefene hydrochloride] were 1 ± 0.043 and 1.07 ± 0.15.
In the same order, the values of `OC(c1ccccc1)(c1ccccc1)C1CCNCC1` [Azacyclonol] are 0.985 ± 0.041 and 1.03 ± 0.042.
As to `CCC(=O)O[C@H]1CC[C@H]2[C@@H]3CCC4=CC(=O)CC[C@]4(C)[C@H]3CC[C@]12C` [Testosterone propionate], the normalised cell viability (treatment time: 3 days) is 0.906 ± 0.085 and the normalised cell viability (treatment time: 6 days) was 1 ± 0.1.
On to `CN1[C@@H]2CC[C@H]1C[C@@H](OC1c3ccccc3CCc3ccccc31)C2` [Deptropine citrate], for which the normalised cell viability (treatment time: 3 days) is 0.931 ± 0.016 and the normalised cell viability (treatment time: 6 days) stood at 0.869 ± 0.065.
In the same order, the values of `C=C1[C@@H]2CC[C@H]3[C@]4(C)C[C@H](O[C@@H]5O[C@H](CO)[C@@H](OS(=O)(=O)O)[C@H](OS(=O)(=O)O)[C@H]5OC(=O)CC(C)C)C[C@@H](C(=O)O)[C@H]4CC[C@]3(C2)[C@@H]1O` [Atractyloside potassium salt] are 1.08 ± 0.093 and 1.15 ± 0.031.
Taken in the same sequence, the figures for `COc1ccc2c(c1)[C@]13CCCC[C@@H]1[C@H](C2)N(C)CC3` [Dextromethorphan hydrobromide monohydrate] were 1.13 ± 0.078 and 1.02 ± 0.054.
For `CCCC(C)(COC(N)=O)COC(=O)NC(C)C` (stereo not given) [Carisoprodol], the normalised cell viability (treatment time: 3 days) is 0.992 ± 0.042 and the normalised cell viability (treatment time: 6 days) was 1.09 ± 0.04.
In the same order, the values of `CCC(C)C1O[C@]2(C=C[C@@H]1C)C[C@@H]1CC(C/C=C(\C)[C@@H](OC3C[C@H](OC)[C@@H](OC4C[C@H](OC)[C@@H](O)[C@H](C)O4)[C@H](C)O3)[C@@H](C)/C=C/C=C3\COC4[C@H](O)C(C)=CC(C(=O)O1)[C@]34O)O2` (stereo not given in full) [Avermectin B1a] are 0.303 ± 0.021 and 0.193 ± 0.025.
In the same order, the values of `C[C@]12C[C@H]3S[C@H]3C[C@@H]1CC[C@@H]1[C@@H]2CC[C@]2(C)[C@@H](O)CC[C@@H]12` [Epitiostanol] are 1.02 ± 0.019 and 1.05 ± 0.022.
Take `CCC(=O)O[C@@](Cc1ccccc1)(c1ccccc1)[C@@H](C)CN(C)C` [Levopropoxyphene napsylate]: the normalised cell viability came to 0.979 ± 0.083 (treatment time: 3 days) and 1.058 ± 0.0096 (treatment time: 6 days).
In the same order, the values of `CC(C)[N+](C)(CCC(C(N)=O)(c1ccccc1)c1ccccc1)C(C)C` [Isopropamide iodide] are 1.04 ± 0.062 and 1.02 ± 0.11.
In the same order, the values of `CNCC(O)c1ccc(O)cc1` (racemic) [(+,-)-Synephrine] are 1.01 ± 0.085 and 1.01 ± 0.022.
As to `Fc1ccc(C(OCCN2CCN(CCCc3ccccc3)CC2)c2ccc(F)cc2)cc1`, the normalised cell viability came to 0.18 ± 0.0028 (treatment time: 3 days) and 0.191 ± 0.0064 (treatment time: 6 days).
As to `COc1cc([C@@H]2c3cc4c(cc3[C@H](O)[C@H]3COC(=O)[C@H]23)OCO4)cc(OC)c1OC` [Podophyllotoxin], the normalised cell viability runs as follows: (treatment time: 3 days) 0.143 ± 0.0046; (treatment time: 6 days) 0.136 ± 0.016.
In the same order, the values of `NCCC(O)C(=O)NC1CC(N)C(OC2OC(CN)C(O)[C@H](O)[C@@H]2N)[C@H](OC2O[C@H](CO)[C@@H](O)[C@@H]2O)[C@@H]1O` (stereo not given in full) [Butirosin disulfate salt] are 0.979 ± 0.026 and 0.868 ± 0.3.
In the same order, the values of `C[C@@H]1C[C@@H]([C@H](O)CC2CC(=O)NC(=O)C2)C(=O)[C@@H](C)C1` [Cycloheximide] are 0.146 ± 0.008 and 0.138 ± 0.016.
Taken in the same sequence, the figures for `CC(CCc1ccccc1)NC(C)C(O)c1ccc(O)cc1` (stereo not given) [Nylidrin] were 1.02 ± 0.0065 and 1.02 ± 0.051.
Consider `COc1ccc(CCN2CCC(Nc3nc4ccccc4n3Cc3ccc(F)cc3)CC2)cc1` [Astemizole], for which the normalised cell viability reads like this: (treatment time: 3 days) 0.118 ± 0.0065; (treatment time: 6 days) 0.102 ± 0.0063.
In the case of `CO[C@]12C[C@@H](COC(=O)c3cncc(Br)c3)CN(C)[C@@H]1Cc1cn(C)c3cccc2c13` [Nicergoline], the normalised cell viability is, setting by setting: (treatment time: 3 days) 0.81 ± 0.019; (treatment time: 6 days) 0.926 ± 0.01.
Taken in the same sequence, the figures for `CC(C)(N)Cc1ccccc1` [Phentermine hydrochloride] were 1 ± 0.041 and 0.995 ± 0.023.
With `CC[C@@]1(O)C(=O)OCc2c1cc1n(c2=O)Cc2cc3ccccc3nc2-1` [Camptothecine (S,+)], the normalised cell viability came to 0.142 ± 0.014 (treatment time: 3 days) and 0.124 ± 0.012 (treatment time: 6 days).
On to `C[C@@H]1CC[C@H]2[C@@H](C)C(=O)O[C@@H]3O[C@@]4(C)CC[C@@H]1[C@]32OO4` [Artemisinin], for which the normalised cell viability turned out to be 0.794 ± 0.024 (treatment time: 3 days) and 0.87 ± 0.095 (treatment time: 6 days).
In the same order, the values of `CN1[C@@H]2CC[C@H]1C[C@@H](OC(=O)C(CO)c1ccccc1)C2` (stereo not given in full) [Atropine sulfate monohydrate] are 0.925 ± 0.033 and 0.988 ± 0.053.
Taken in the same sequence, the figures for `NCC(CC(=O)O)c1ccc(Cl)cc1` (racemic) [Baclofen (R,S)] were 0.897 ± 0.079 and 0.956 ± 0.083.
